Experimental data from publication PMC4336329 (PLoS ONE, 2015).
Hit rate of the full screen: of about 310,000 compounds, about 14,000 (4.5%) showed an effect of 50% or more. The effect is printed as a negative number. This is one part of a sample in which strong results are shown more often than they occur.

Target: human ether-à-go-go-related gene (hERG) potassium channel (human, UniProt Q12809)
Assay: primary screen, population patch clamp on CHO cells stably expressing hERG; higher = less effect of the substance
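Further: peak tail current of the secondary pulse compared with the same well before compound.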

Chain of human ether-à-go-go-related gene (hERG) potassium channel (Q12809 whole entry, looked up): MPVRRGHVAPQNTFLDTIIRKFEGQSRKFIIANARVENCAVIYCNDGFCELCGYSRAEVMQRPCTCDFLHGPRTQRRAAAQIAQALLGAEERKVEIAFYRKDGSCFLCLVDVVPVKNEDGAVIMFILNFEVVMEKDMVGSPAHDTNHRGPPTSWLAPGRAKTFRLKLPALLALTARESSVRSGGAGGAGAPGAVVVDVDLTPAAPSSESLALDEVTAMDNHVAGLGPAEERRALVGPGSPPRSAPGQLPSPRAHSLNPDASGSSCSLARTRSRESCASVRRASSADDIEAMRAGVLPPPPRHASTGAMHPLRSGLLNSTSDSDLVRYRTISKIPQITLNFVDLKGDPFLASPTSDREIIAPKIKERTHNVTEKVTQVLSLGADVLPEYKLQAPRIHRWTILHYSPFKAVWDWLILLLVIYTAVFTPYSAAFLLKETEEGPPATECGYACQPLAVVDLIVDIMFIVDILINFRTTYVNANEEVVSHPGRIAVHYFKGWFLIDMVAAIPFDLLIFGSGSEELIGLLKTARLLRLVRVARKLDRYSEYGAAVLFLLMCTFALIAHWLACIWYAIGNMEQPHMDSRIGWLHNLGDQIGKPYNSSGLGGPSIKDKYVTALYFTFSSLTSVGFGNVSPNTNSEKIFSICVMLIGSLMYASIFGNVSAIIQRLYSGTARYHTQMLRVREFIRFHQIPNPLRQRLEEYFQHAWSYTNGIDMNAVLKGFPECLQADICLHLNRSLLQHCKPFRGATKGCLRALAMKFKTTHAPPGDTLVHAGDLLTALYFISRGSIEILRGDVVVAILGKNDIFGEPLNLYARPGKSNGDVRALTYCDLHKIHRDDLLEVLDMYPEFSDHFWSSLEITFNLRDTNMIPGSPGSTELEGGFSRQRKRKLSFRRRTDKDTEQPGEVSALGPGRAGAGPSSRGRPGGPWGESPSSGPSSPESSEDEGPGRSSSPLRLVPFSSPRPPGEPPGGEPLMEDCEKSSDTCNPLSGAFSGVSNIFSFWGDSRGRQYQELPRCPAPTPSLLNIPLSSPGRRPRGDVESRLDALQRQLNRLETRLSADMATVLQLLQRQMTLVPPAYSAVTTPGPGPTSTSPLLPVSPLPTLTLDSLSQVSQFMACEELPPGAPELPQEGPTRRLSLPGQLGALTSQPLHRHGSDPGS

Compound	hERG current change (%, negative = inhibition) at 10uM [%]
COc1cccc(NC(=O)CN(C)C(=O)c2oc3c(ccc4ccccc43)c2C)c1	-0.74
Cc1onc(-c2ccccc2Cl)c1C(=O)Nc1cccc(-c2nc3ncccn3c2C)c1	-63
COc1ccc(N2CC(C(=O)NC3CC(C)(C)NC(C)(C)C3)CC2=O)cc1 (stereo not shown)	-2.68
c1ccc(CN2CCN(c3nc(-c4ccccn4)nc4ccccc34)CC2)cc1	5.45
COc1cc(/C=C2\SC(=O)NC2=O)ccc1Oc1cnccn1	2.14
O=C(Nc1cccc(S(=O)(=O)N2CCCCC2)c1)C1CCC1	3.43
O=C1C=C(Nc2cccc(Cl)c2)CC(c2ccco2)C1 (stereo not shown)	-4.15
Cc1cc(/C=N/NC(N)=O)c(C)n1-c1ccc(F)cc1	-2.06
COc1ccc(C(c2nnnn2C2CCCC2)N2CCN(C3CCCC3)CC2)cc1OC.Cl (stereo not shown)	-22.7
CCN1CCN(CCCNC(=O)Cn2nc(C)n3nc(-c4ccccc4)cc3c2=O)CC1	-11.1
CCN(CC)c1ccc(S(=O)(=O)N(CC)CC)cc1NC(=O)C1CCCC1	-13.6
CC1Cc2ccccc2N1C(=O)c1cc2sccc2n1Cc1ccc(F)cc1 (stereo not shown)	12.3
O=C1C=C(c2cccc(Cl)c2)C[C@@H](c2ccc(Cl)cc2)C1	24.4
COc1ccc(N2CC(C(=O)OCC(=O)c3ccc(C)cc3)CC2=O)cc1 (stereo not shown)	13.9
Cc1ccc(Oc2ccc(/C=N/O)cn2)cc1	-1.45
Cc1csc(=O)n1CC(=O)OCC(=O)c1c(N)n(CC(C)C)c(=O)n(C)c1=O	-10.7
CCOC(=O)c1cc2c(=O)n3ccccc3nc2n(Cc2ccccc2)c1=N	-74.6
Cn1c(=O)c2c(nc(N3CCN(C(=O)c4ccco4)CC3)n2CCSc2ncccn2)n(C)c1=O	-57.4
COc1ccc(C(=O)Nc2ccnn2C2CCN(CCC(C)c3ccc(C)o3)CC2)cc1 (stereo not shown)	-67
Cc1onc(-c2ccccc2)c1C(=O)N1CCN(S(=O)(=O)c2ccc3c(c2)OCCO3)CC1	-17.2
COc1ccc(C(=O)C2CCCN(S(=O)(=O)N(C)C)C2)c(C)c1 (stereo not shown)	0.683
Cc1cc(Cn2nc(-c3ccccc3)cc2C(=O)NCc2cccc(C(F)(F)F)c2)on1	10.8
CCOC(=O)CC(NC(=O)Cc1cccs1)c1ccccc1Cl (stereo not shown)	5.29

Compound	hERG current change (%, negative = inhibition) at 10uM [%]
C/C(=N\Nc1ncc(Cl)cc1Cl)c1ccc(OC(F)F)cc1	-50.2
COCCn1c(Cc2ccccc2)nnc1SCC(=O)Nc1ccccc1	5.83
CCN(CC)S(=O)(=O)c1cccc(-c2nnc(SCCCC(=O)c3ccccc3)o2)c1	-23.8
CCc1ccccc1NC(=O)N1CCCC(CCC(=O)N(C)CCc2ccccn2)C1 (stereo not shown)	13.1
CCOC(=O)c1[nH]c2ccc(Br)cc2c1NC(=O)CCN1CCCC(C)(C)C1	-75.7
O=C1CC(C(=O)N2CCCc3ccccc32)CN1c1ccc(F)cc1 (stereo not shown)	-22.2
COc1ccc(C2=NN(C(=O)c3ccco3)C(c3ccco3)C2)cc1OC (stereo not shown)	7.24
CCCc1ccc(OCCNC(=O)CC)cc1	-10.9
Brc1ccc(OCCN2CCOCC2)cc1	4.54
COCCCn1c(C(=O)N2CCOCC2)cc2c(=O)n3ccccc3nc21	2.75
O=C(CCN=C1NS(=O)(=O)c2ccccc21)OCC(=O)c1ccc(F)c(F)c1	11
Cc1cc(Cl)c2oc(C(=O)N3CCN(c4cccc(C)n4)CC3)c(C)c2c1	16.3
COc1cccc(CNC(=O)CCC2CCCN(C3CCOCC3)C2)c1 (stereo not shown)	-0.768
CC(NCc1ccc(S(N)(=O)=O)cc1)C(=O)Nc1ccc([N+](=O)[O-])cc1Cl (stereo not shown)	-50.5
Cc1ccn2c(C(=O)N/N=C/c3ccc(CNC(=O)C(=O)Nc4ccc(C)c(C)c4)o3)c(C)nc2c1	-57
Cc1ccc(C(=O)N/C(=C/c2ccco2)C(=O)NCCCn2ccnc2)cc1	-64.7
CCOC(=O)N1CCN(Cc2nc(-c3ccccc3)no2)CC1	2
N#C/C(=N\[O-])c1nc(-c2ccccc2)cs1.[K+]	-8.69
CCn1cc(C(=O)O)c(=O)c2cc(F)c(N3CCN(C(=S)NC(=O)c4ccccc4)CC3)cc21	13.7
CSc1cccc(NC(=O)C2CCN(S(=O)(=O)c3ccc4c(c3)NC(=O)CO4)CC2)c1	12.3
Cc1ccc2cc(CN(CC3CCCO3)C(=S)NCc3ccco3)c(=O)[nH]c2c1C (stereo not shown)	-40.8
Nc1c(C(=O)N2CCCC2)sc2nc(-c3ccccc3)ccc12	-70.7
Cc1ccc(S(=O)(=O)Nc2cccc(C(=O)NCC(c3ccco3)N3CCCC3)c2)cc1F (stereo not shown)	-38.5
